Source: PubChem BioAssay AID1159580 (chemical genetic matrix, 2015)
Among all 5,500 compounds or so, about 2,000 (36%) were called active. Inconclusive results (about 18%) are left out. Cut-off read from the data, not from the text of the source: active = normalized growth mostly below about 0.91 (no sharp cut-off); inconclusive = no clear call, values can overlap the other calls; inactive = mostly above about 0.92. Some of the results follow.

Experiment: chemical genetic growth profiling, strain panel (AID 1159580);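 note: tested at 20 µM; growth read once vehicle control cultures reached saturation at 30 °C; 1 = growth at the plate median or of vehicle wells; lower values mean less growth of the strain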
Conditions: S. cerevisiae deletion strains, growth OD

Measured: normalized growth

CCCCC(CC)CN1CN(CC(CC)CCCC)CC(C)(N)C1 (stereo not drawn)
active: locus YAL013W, strain DEP1, active compounds read low 0.14 | locus YAL021C, strain ccr4, active compounds read low 0.0639 | locus YAL026C, strain drs2, active compounds read low 0.0615 | locus YAL030W, strain snc1, active compounds read low 0.0534 | locus YBL061C, strain skt5, active compounds read low 0.0552 | locus YBR009C, strain hhf1, active compounds read low 0.0618 | locus YBR021W, strain FUR4, active compounds read low 0.168 | locus YBR023C, strain chs3, active compounds read low 0.0607 | locus YBR171W, strain sec66, active compounds read low 0.0721 | locus YBR229C, strain ROT2, active compounds read low 0.816 | locus YBR231C, strain swc5, active compounds read low 0.0597 | locus YBR279W, strain paf1, active compounds read low 0.088 | locus YCL011C, strain gbp2, active compounds read low 0.0548 | locus YCL016C, strain dcc1, active compounds read low 0.0625 | locus YCL029C, strain bik1, active compounds read low 0.573 | locus YCL061C, strain MRC1, active compounds read low 0.062 | locus YCL069W, strain vba3, active compounds read low 0.0607 | locus YCR088W, strain abp1, active compounds read low 0.0577 | locus YDL005C, strain med2, active compounds read low 0.0691 | locus YDL035C, strain GPR1, active compounds read low 0.329 | locus YDL040C, strain nat1, active compounds read low 0.055 | locus YDL074C, strain BRE1, active compounds read low 0.228 | locus YDL101C, strain DUN1, active compounds read low 0.417 | locus YDL134C, strain PPH21, active compounds read low 0.58 | locus YDL192W, strain arf1, active compounds read low 0.0997 | locus YDR001C, strain nth1, active compounds read low 0.0567 | locus YDR069C, strain doa4, active compounds read low 0.0614 | locus YDR101C, strain arx1, active compounds read low 0.573 | locus YDR137W, strain rgp1, active compounds read low 0.111 | locus YDR150W, strain NUM1, active compounds read low 0.801 | locus YDR159W, strain sac3, active compounds read low 0.0869 | locus YDR162C, strain NBP2, active compounds read low 0.233 | locus YDR195W, strain ref2 0.116 | locus YDR297W, strain sur2, active compounds read low 0.0539 | locus YDR318W, strain mcm21, active compounds read low 0.471 | locus YDR334W, strain swr1, active compounds read low 0.0598 | locus YDR335W, strain msn5, active compounds read low 0.0571 | locus YDR388W, active compounds read low 0.15 | locus YDR392W, strain spt3, active compounds read low 0.0725 | locus YDR502C, strain sam2, active compounds read low 0.401 | locus YEL003W, strain gim4, active compounds read low 0.0521 | locus YEL037C, strain rad23, active compounds read low 0.0554 | locus YEL061C, strain CIN8 (second series), active compounds read low 0.0574 | locus YEL061C, strain CIN8, active compounds read low 0.472 | locus YER015W, strain faa2, active compounds read low 0.0593 | locus YER016W, strain bim1, active compounds read low 0.0563 | locus YER110C, active compounds read low 0.627 | locus YER111C, strain swi4, active compounds read low 0.0661 | locus YER155C, strain BEM2 (second series), active compounds read low 0.0846 | locus YER155C, strain BEM2, active compounds read low 0.425 | locus YER167W, strain BCK2, active compounds read low 0.55 | locus YFR010W, strain ubp6, active compounds read low 0.0701 | locus YGL086W, strain mad1, active compounds read low 0.283 | locus YGL167C, strain pmr1, active compounds read low 0.0684 | locus YGL173C, strain kem1, active compounds read low 0.0624 | locus YGL227W, strain vid30, active compounds read low 0.0601 | locus YGL240W, strain doc1, active compounds read low 0.0704 | locus YGL248W, strain PDE1, active compounds read low 0.633 | locus YGL253W, strain hxk2, active compounds read low 0.0538 | locus YGR078C, strain PAC10, active compounds read low 0.469 | locus YGR135W, strain pre9, active compounds read low 0.381 | locus YGR229C, strain SMI1, active compounds read low 0.0664 | locus YGR252W, strain gcn5, active compounds read low 0.224 | locus YHR013C, strain ard1, active compounds read low 0.124 | locus YHR027C, strain rpn1, active compounds read low 0.0601 | locus YHR030C, strain SLT2, active compounds read low 0.133 | locus YHR079C, strain IRE1 (second series), active compounds read low 0.573 | locus YHR094C, strain hxt1, active compounds read low 0.911 | locus YHR129C, strain ARP1, active compounds read low 0.716 | locus YHR142W, strain chs7, active compounds read low 0.077 | locus YHR200W, strain rpn10, active compounds read low 0.214 | locus YIL066C, strain RNR3, active compounds read low 0.45 | locus YIL073C, strain SPO22, active compounds read low 0.364 | locus YIR030C, strain dcg1, active compounds read low 0.651 | locus YJL092W, strain hpr5, active compounds read low 0.0575 | locus YJL095W, strain BCK1 (second series), active compounds read low 0.0537 | locus YJL095W, strain BCK1, active compounds read low 0.188 | locus YJL115W, strain asf1, active compounds read low 0.068 | locus YJL129C, strain trk1, active compounds read low 0.083 | locus YJL134W, strain LCB3, active compounds read low 0.918 | locus YJL154C, strain vps35, active compounds read low 0.0563 | locus YJL164C, strain tpk1, active compounds read low 0.0598 | locus YJL166W, strain qcr8, active compounds read low 0.0595 | locus YJL168C, strain set2, active compounds read low 0.826 | locus YJL187C, strain SWE1 (second series), active compounds read low 0.513
inactive: locus YDL185W, strain tfp1, active compounds read low 1.02 | locus YGL078C, strain dbp3, active compounds read low 1 | locus YIL125W, strain kgd1, active compounds read low 1.01
